These results are taken from PubChem BioAssay (EPA / NIEHS).

The source made the active and inactive calls. The calls were made as follows: active = hit-call score of the fitted dose curve at least 0.9, where 1 is the maximum; inactive = score below 0.9.

Read-out in assay [1]: Urokinase-type plasminogen activator receptor (uPAR), PLAUR (gene 5329)
Nature of the assay: BSK_CASM3C_uPAR: BioMAP Diversity Plus: CASM3C Assay for Urokinase-type plasminogen activator receptor (uPAR) Biomarker Activity (AID 2283054).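 Also: cell-surface uPAR protein level quantified by ELISA.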 As to conditions: primary human coronary artery smooth muscle cells; actives raise or lower the signal.

Read-out in assay [2]: Vascular cell adhesion molecule 1 (VCAM1), VCAM1 (gene 7412)
Put plainly: BSK_CASM3C_VCAM1: BioMAP Diversity Plus: CASM3C Assay for Vascular cell adhesion molecule 1 (VCAM1) Biomarker Activity (AID 2283055).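 Also: VCAM-1 protein level quantified by ELISA on the cells.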 Particulars: primary human coronary artery smooth muscle cells; actives raise or lower the signal.

Read-out in assay [3]: Collagen III, COL3A1 (gene 1281)
Nature of the assay: BSK_hDFCGF_CollagenIII: BioMAP Diversity Plus: hDFCGF Assay for Collagen III Biomarker Activity (AID 2283056). As to conditions: primary human foreskin fibroblasts; actives raise or lower the signal. In short, it runs like this: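 ELISA readout of Collagen III in human dermal (foreskin) fibroblasts, taken 24 h post-treatment. Gain or loss relative to DMSO vehicle fitted in both directions.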

Read-out in assay [4]: Epidermal growth factor receptor (EGFR), EGFR (gene 1956)
Nature of the assay: BSK_hDFCGF_EGFR: BioMAP Diversity Plus: hDFCGF Assay for Epidermal growth factor receptor (EGFR) Biomarker Activity (AID 2283057). As to conditions: primary human foreskin fibroblasts; actives raise or lower the signal. In short, it runs like this: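 Dosing human primary skin fibroblasts, then measuring surface EGFR by ELISA at 24 h, gives the endpoint; gains and losses relative to DMSO were fitted in both directions.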

A short description of assay [5]: BSK_hDFCGF_Proliferation: Cell Proliferation Assessment in the BioMAP Diversity Plus: hDFCGF Assay (AID 2283059).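 Also: curves fitted for both rise and fall of signal versus DMSO baseline.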 As to conditions: primary human foreskin fibroblasts. In short, it runs like this:
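This proliferation readout used SRB total-protein staining of human foreskin fibroblasts […], normalized to DMSO with bidirectional curve fitting.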

Read-out in assay [6]: Macrophage colony-stimulating factor (MCSF), CSF1 (gene 1435)
Nature of the assay: BSK_hDFCGF_MCSF: BioMAP Diversity Plus: hDFCGF Assay for Macrophage colony-stimulating factor (MCSF) Biomarker Activity (AID 2283060). Particulars: primary human foreskin fibroblasts; actives raise or lower the signal. In short, it runs like this: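 M-CSF levels read by ELISA at 24 h post-dosing in human skin fibroblasts. Parallel cultures stained with SRB assessed cytotoxicity at the same time point; response fitted in both directions against the DMSO baseline.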

Assay [7] can be described thus: BSK_hDFCGF_SRB: Viability Assessment in the BioMAP Diversity Plus: hDFCGF Assay (AID 2283061).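 Also: cells exposed to compound for 24 h before the read.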 As to conditions: primary human foreskin fibroblasts. In short, it runs like this: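 Viability was read as total protein: after 10% TCA fixation, wells were stained with 0.1% sulforhodamine B and read at 560 nm. Primary human foreskin fibroblasts were dosed for 24 h, with bidirectional fitting versus DMSO.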

Read-out in assay [8]: TIMP metallopeptidase inhibitor 1 (TIMP1), TIMP1 (gene 7076)
Nature of the assay: BSK_hDFCGF_TIMP1: BioMAP Diversity Plus: hDFCGF Assay for TIMP metallopeptidase inhibitor 1 (TIMP1) Biomarker Activity (AID 2283062). As to conditions: primary human foreskin fibroblasts; actives raise or lower the signal. In short, it runs like this: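 TIMP-1 measured by ELISA 24 h after chemical dosing of primary human skin fibroblasts, with gain or loss fitted relative to DMSO. Parallel SRB staining (560 nm) monitored overt cytotoxicity.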

Read-out in assay [9]: Monokine induced gamma interferon (MIG), CXCL9 (gene 4283)
Nature of the assay: BSK_hDFCGF_MIG: BioMAP Diversity Plus: hDFCGF Assay for Monokine induced gamma interferon (MIG) Biomarker Activity (AID 2283063). As to conditions: primary human foreskin fibroblasts; actives raise or lower the signal. In short, it runs like this: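 Human primary foreskin fibroblasts in the hDFCGF system, exposed to test chemical for 24 h; MIG measured by ELISA. Bidirectional curve fitting against DMSO negative control as activity baseline.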

Read-out in assay [10]: Matrix Metallopeptidase 1 (MMP1), MMP1 (gene 4312)
Put plainly: BSK_hDFCGF_MMP1: BioMAP Diversity Plus: hDFCGF Assay for Matrix Metallopeptidase 1 (MMP1) Biomarker Activity (AID 2283064). As to conditions: primary human foreskin fibroblasts; actives raise or lower the signal. In short, it runs like this: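 MMP1 levels quantified by ELISA 24 h after dosing human dermal fibroblast cultures, with parallel SRB total-protein staining for overt cytotoxicity. Data fitted in both directions against DMSO baseline.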

Read-out in assay [11]: Vascular cell adhesion molecule 1 (VCAM1), VCAM1 (gene 7412)
Nature of the assay: BSK_hDFCGF_VCAM1: BioMAP Diversity Plus: hDFCGF Assay for Vascular cell adhesion molecule 1 (VCAM1) Biomarker Activity (AID 2283065). As to conditions: primary human foreskin fibroblasts; actives raise or lower the signal. In short, it runs like this:
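ELISA readout of VCAM-1 on human dermal fibroblast primary cultures, 24 h after chemical exposure. Gain or loss of signal fitted in both directions against DMSO baseline.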

Read-out in assay [12]: Plasminogen activator inhibitor-1 (PAI1), SERPINE1 (gene 5054)
Put plainly: BSK_hDFCGF_PAI1: BioMAP Diversity Plus: hDFCGF Assay for Plasminogen activator inhibitor-1 (PAI1) Biomarker Activity (AID 2283066). Particulars: primary human foreskin fibroblasts; actives raise or lower the signal. In short, it runs like this:
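Fibroblasts from human foreskin were treated with test chemical. After 24 h, PAI-1 was measured by ELISA. Activity was fitted in both directions relative to DMSO.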

Read-out in assay [13]: Intercellular Adhesion Molecule 1 (ICAM1), ICAM1 (gene 3383)
Nature of the assay: BSK_KF3CT_ICAM1: BioMAP Diversity Plus: KF3CT Assay for Intercellular Adhesion Molecule 1 (ICAM1) Biomarker Activity (AID 2283067). Particulars: primary human keratinocytes with fibroblasts; actives raise or lower the signal. In short, it runs like this:
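Cell-surface ICAM-1 was measured by ELISA 24 h after dosing primary human skin keratinocytes co-cultured with fibroblasts. Parallel SRB staining tracked overt cytotoxicity. Gain or loss of signal was fitted relative to DMSO.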

Read-out in assay [14]: Interferon-gamma inducible Protein 10 (IP10), CXCL10 (gene 3627)
Nature of the assay: BSK_KF3CT_IP10: BioMAP Diversity Plus: KF3CT Assay for Interferon-gamma inducible Protein 10 (IP10) Biomarker Activity (AID 2283068). As to conditions: primary human keratinocytes with fibroblasts; actives raise or lower the signal. In short, it runs like this: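 Signal is secreted/surface IP-10 by ELISA in a human primary skin co-culture of keratinocytes and foreskin fibroblasts, taken 24 h post-dosing; DMSO served as negative control.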

The nature of assay [15]: BSK_KF3CT_SRB: Viability Assessment in the BioMAP Diversity Plus: KF3CT Assay (AID 2283069).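 Also: total protein by sulforhodamine B staining as a cytotoxicity measure; read 24 h after compound addition.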 Particulars: primary human keratinocytes with fibroblasts. In short, it runs like this:
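Cytotoxicity was gauged by SRB staining (0.1% SRB, 10% TCA fixation, 560 nm) of parallel cultures at 24 h. The cells were primary human skin keratinocytes co-cultured with fibroblasts, and activity was fitted in both directions against DMSO.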

Read-out in assay [16]: Interleukin-1 alpha (IL1a), IL1A (gene 3552)
Nature of the assay: BSK_KF3CT_IL1a: BioMAP Diversity Plus: KF3CT Assay for Interleukin-1 alpha (IL1a) Biomarker Activity (AID 2283070). As to conditions: primary human keratinocytes with fibroblasts; actives raise or lower the signal. In short, it runs like this:
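IL-1a was detected by ELISA 24 h after chemical treatment of a co-culture of human skin keratinocytes and foreskin fibroblasts. Gain or loss of signal was fitted against the DMSO baseline.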

Read-out in assay [17]: TIMP metallopeptidase inhibitor 2 (TIMP2), TIMP2 (gene 7077)
Put plainly: BSK_KF3CT_TIMP2: BioMAP Diversity Plus: KF3CT Assay for TIMP metallopeptidase inhibitor 2 (TIMP2) Biomarker Activity (AID 2283071). Particulars: primary human keratinocytes with fibroblasts; actives raise or lower the signal. In short, it runs like this: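 Chemicals were dosed onto human skin primary co-cultures of keratinocytes and foreskin fibroblasts, and TIMP-2 was measured by ELISA after 24 hours. Activity in either direction was fitted relative to DMSO.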

Read-out in assay [18]: Transforming growth factor beta 1 (TGFb1), TGFB1 (gene 7040)
Put plainly: BSK_KF3CT_TGFb1: BioMAP Diversity Plus: KF3CT Assay for Transforming growth factor beta 1 (TGFb1) Biomarker Activity (AID 2283072). Particulars: primary human keratinocytes with fibroblasts; actives raise or lower the signal. In short, it runs like this:
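KF3CT co-culture (keratinocytes + fibroblasts), 24 h exposure → TGF-b1 ELISA → bidirectional fit, DMSO = baseline. Parallel SRB total-protein staining (0.1% SRB, 10% TCA fixation, 560 nm) for cytotoxicity.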

Read-out in assay [19]: Interleukin-8 (IL8), CXCL8 (gene 3576)
Put plainly: BSK_hDFCGF_IL8: BioMAP Diversity Plus: hDFCGF Assay for Interleukin-8 (IL8) Biomarker Activity (AID 2283058). Particulars: primary human foreskin fibroblasts; actives raise or lower the signal. In short, it runs like this: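 IL-8 levels read by ELISA at 24 hours after dosing human skin fibroblast cultures. Parallel SRB staining assessed overt cytotoxicity, and gain or loss of signal was fitted against DMSO control.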

Turning to `O=[N+]([O-])c1ccc(O)c([N+](=O)[O-])c1`, the outcome in assay [1], in assay [2], in [3], in assay [4], in assay [5] and in [6] was inactive. For the same compound, the outcome in [7], in [8], in assay [9], in assay [10], in [11] and in assay [12] was inactive. Further, the outcome in assay [13], in assay [14], in [15], in [16], in assay [17] and in assay [18] was inactive.
In the case of `O=[N+]([O-])c1ccc2c3c(cccc13)CC2`, the outcome in assay [1], in [2], in assay [3], in assay [19], in [7] and in assay [8] was inactive. For the same compound, the result in [9], in assay [10], in [11], in [12], in [13] and in assay [14] was inactive. Further, the outcome in assay [15], in assay [16] and in assay [18] was inactive. Moreover, the figures for the AC50 in assay [5], in assay [6] and in assay [17] were 27.7 µM (active), 10.6 µM (active) and 11.4 µM (active), respectively.
Regarding `CC1(C)Cc2cccc(O)c2O1`, the outcome in assay [1], in assay [2], in [3], in assay [5], in [6] and in [7] was inactive. For the same compound, the outcome in assay [8], in [9], in [10], in [11], in assay [12] and in assay [13] was inactive. Moreover, the outcome in assay [14], in assay [15], in [16], in assay [17] and in [18] was inactive.
As to `O=c1[nH]c(=O)[nH]c(=O)[nH]1`, the result in assay [1], in assay [2], in assay [3], in assay [5], in assay [6] and in assay [7] was inactive. In addition, the outcome in assay [8], in [9], in [10], in [11], in assay [12] and in [13] was inactive. In addition, the outcome in assay [14], in [15], in [16], in assay [17] and in [18] was inactive.
Take `ClC(Cl)=C(Cl)C(Cl)=C(Cl)Cl`: the outcome in [1], in assay [6], in assay [7], in assay [9] and in assay [11] was inactive. The AC50 in [2] was 20 µM (active); in assay [3], 20 µM (active); in assay [5] it was 29.4 µM (active); in assay [8] it was 20 µM (active); in assay [10], 32 µM (active); in [12], 0.435 µM (active). The AC50 in assay [13] was 32.4 µM (active); in [14] it was 36.3 µM (active); in assay [15], 34.1 µM (active); in assay [16], 20 µM (active); in assay [17] it was 26.9 µM (active); in assay [18], 29.2 µM (active).

The term AC50 denotes the midpoint of the concentration-response curve, whichever way the signal moves.
